Data on 2 molecules can be found in PubChem BioAssay AID956 (National Center for Advancing Translational Sciences (NCATS), 2007).

The other results are listed elsewhere or left out. A call without a number means that no potency is given here. Records with an inconclusive call do not appear. Activity calls are given as the source filed them. The call rests on the fitted dose curve.

The test deals with Amyloid-beta precursor protein (Homo sapiens) (UniProt P05067). In words: Beta amyloid ThS binding assay. The conditions noted are these: Abeta1-42 fibrillization, thioflavin S fluorescence, overnight 37 C. The protocol: NIH Molecular Libraries Screening Centers Network [MLSCN] NIH Chemical Genomics Center [NCGC] MLSCN Grant: 1 X01 MH079825-01 Assay Provider: Jeffrey A. Kuret, Ohio State University NCGC Assay Overview: Alzheimer disease is characterized by the accumulation of proteinacious aggregates comprised of tau and beta-amyloid. The protein components of each lesion can be induced to form filaments under experimentally tractable times when incubated in vitro with anionic inducers such as alkyl sulfate detergents or fatty acids. […] Here we describe the in vitro fibrillization of beta-amyloid 1-42 (Abeta1-42). Abeta1-42 proteins were induced to form filaments by incubation overnight at 37 C in the presence of arachidonic acid. […] Small molecules capable of ThS displacement or antagonizing fibrillization result in a decrease in ThS fluorescence, allowing determination of binding affinities for molecules screened.
Sequence of Amyloid-beta precursor protein (Homo sapiens) (P05067 whole entry, looked up): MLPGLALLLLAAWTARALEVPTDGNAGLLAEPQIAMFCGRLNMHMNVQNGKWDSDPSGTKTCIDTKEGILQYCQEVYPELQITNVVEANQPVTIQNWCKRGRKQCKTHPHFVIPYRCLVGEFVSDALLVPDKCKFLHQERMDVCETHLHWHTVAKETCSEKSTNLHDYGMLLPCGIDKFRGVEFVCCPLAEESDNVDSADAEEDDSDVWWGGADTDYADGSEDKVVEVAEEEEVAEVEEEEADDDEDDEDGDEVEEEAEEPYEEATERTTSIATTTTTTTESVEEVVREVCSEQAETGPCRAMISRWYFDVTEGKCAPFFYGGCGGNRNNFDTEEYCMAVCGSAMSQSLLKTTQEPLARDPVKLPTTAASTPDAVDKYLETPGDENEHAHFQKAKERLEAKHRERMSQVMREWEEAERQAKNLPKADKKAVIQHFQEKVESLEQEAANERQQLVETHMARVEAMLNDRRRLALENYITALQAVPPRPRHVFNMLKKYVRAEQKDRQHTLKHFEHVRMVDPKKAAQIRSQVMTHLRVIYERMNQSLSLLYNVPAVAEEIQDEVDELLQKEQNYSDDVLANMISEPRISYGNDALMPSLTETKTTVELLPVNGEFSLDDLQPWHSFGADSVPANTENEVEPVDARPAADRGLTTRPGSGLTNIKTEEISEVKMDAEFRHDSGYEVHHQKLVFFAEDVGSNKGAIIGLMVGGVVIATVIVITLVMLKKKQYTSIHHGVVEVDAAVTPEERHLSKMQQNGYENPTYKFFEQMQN
NCGC Assay Protocol Summary Human Beta amyloid peptide 1-42 (American Peptide Co., Sunnyvale, CA) was resuspended in hexafluoroisopropanol (by vortexing in a glass vial) to a final concentration of 1 mM. […] Fluorescence (ex = 440 nm; em = 485 nm) was measured after brief shaking (10 s) in a FlexStation plate reader (Molecular Devices, Sunnyvale, CA) operated at sensitivity 10, automatic PMT. […]
In the case of `Oc1ccc(O)c2c(O)cccc12`, the Potency is 4.52 µM (active).
With `O=C(CCCCn1c(=O)[nH]c2ccccc2c1=O)NCc1ccc2c(c1)OCO2`, the call was inactive.
